Results from PubChem BioAssay AID720706 (Broad Institute, 2013).
Values joined by “and” are separate entries in the source; they are usually repeats but may differ in a detail not shown here. Identical values can stand only once. Out of some 350,000 compounds screened, about 5,500 (1.6%) were called active.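 Rule for the calls: active = significant combined selectivity score with lowered wild-type GFP, culture density cut under 30%, mutant RFP and density less affected; inactive = any of these conditions unmet.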 Many of the other results were omitted from the sample, so actives are more common in it than they were.

experiment: reduced GFP signal of wild-type E. coli, primary screen, bacterial rRNA inhibitor project, GFP/RFP fluorescence, OD600, single point (AID 720706); settings: E. coli WT GFP vs humanized-ribosome RFP mutants, 24 h; GFP signal change (wild-type ribosome): stronger effect = lower value, DMSO median 0, no signal -100; OD600 change: measured here: OD600 growth, DMSO median 0, no signal -100; RFP signal change: measured here: RFP humanized mutant strains, DMSO median 0, no signal -100, concentration not given here

Compound	GFP signal change (wild-type ribosome)	OD600 change	RFP signal change
Cc1ccc(S(=O)(=O)N2CC(=O)Nc3ccccc32)cc1C	-32.4% (active)	-6.68%	4.37%
C[C@@H]1CN([C@H](C)CO)C(=O)c2cc(NC(=O)NC3CCCCC3)ccc2O[C@H]1CN(C)C(=O)Nc1ccccc1	5.36% (inactive)	10.1%	2.7%
COc1ccc(-c2csc(Nc3cccc(C)n3)n2)cc1OC	-3.87% (inactive)	-21.5%	23%
CC(=O)N1C[C@@H]2C(c3ccccc3)[C@H](C1)N2Cc1ccc(F)cc1 (some centres not stated)	-7.42% (inactive) and -0.918% (inactive)	-6.55% and 0.0005%	2.17% and -0.988%
O=C(C1CC1)N1CCCCN2[C@H](CO)[C@H](c3ccc(-c4cccc(F)c4)cc3)[C@H]2C1	-6.45% (inactive)	-8.76%	3.12%
CSc1nc(-c2ccco2)nn1C(=O)c1ccccc1Cl	-25.9% (active)	-15.3%	0.841%
COc1ccc2c3c(n(C)c2c1)[C@@H](CO)N(C(C)=O)CC31CCN(Cc2ccc(Cl)cc2)CC1	-1.69% (inactive)	-3.51%	1.83%
O=C(N[C@H]1CC[C@@H](CCNS(=O)(=O)Cc2ccccc2)O[C@H]1CO)c1ccccc1F	1.77% (inactive)	2.62%	1.25%
COc1ccc2c3c([nH]c2c1)[C@@H](CO)N(C(=O)CC1CC1)CC31CCN(Cc2cccnc2)CC1	1.59% (inactive)	3.97%	3.46%
COc1ccc(NC(=O)N2CCC(Cc3ccccc3)CC2)cc1	-3.82% (inactive)	-5.59%	-1.73%
N#CCSc1nn(-c2ccc(F)cc2)c(=S)s1	-34% (active)	-20.7%	-5.63%
COc1cccc(NC(=O)CN(C)C(=O)c2cc(C3CC3)nn2-c2ccccc2)c1	-29.5% (inactive)	-27.8%	-7.04%
CC1CN(S(=O)(=O)c2ccc(C(=O)Nc3sccc3C(N)=O)cc2)CC(C)O1 (configuration not stated)	-9.92% (inactive)	0.73%	-4.68%
CC(C)c1ccc(NC(=O)C2CCCN(S(=O)(=O)c3cccnc3)C2)cc1 (configuration not stated)	-15.6% (inactive)	-14.1%	-1.15%
CCCNC(=O)N(C)C[C@@H]1Oc2ncc(-c3cccc(C#N)c3)cc2C(=O)N([C@@H](C)CO)C[C@@H]1C	5.65% (inactive)	14.1%	-4.23%
CCNC(=O)c1cccc(NC(=O)C2CC(=O)N(CCc3ccccc3)C2)c1 (configuration not stated)	8.73% (inactive)	3.98%	1.88%
CCn1ccnc1CN(C)C(=O)c1cc(COc2ccc(Cl)cc2OC)on1	2.1% (inactive)	0.213%	-1.68%
CC(C)NC(=O)Nc1ccc2c(c1)C(=O)N([C@@H](C)CO)C[C@@H](C)[C@H](CN(C)C)OCCCC[C@H](C)O2	4.43% (inactive)	12.9%	-2.38%
Cc1nnc(N/N=C/c2ccccn2)[nH]c1=O	-26% (active)	6.61%	2.3%
CCS(=O)(=O)Nc1ccc2c(c1)C(=O)N(C)[C@@H]1CC[C@H](CC(=O)N3CCCCC3)O[C@@H]1CO2	-0.591% (inactive)	-4.1%	-3.67%
C[C@H]1CN([C@@H](C)CO)C(=O)c2cc(C3=CCCC3)cnc2O[C@H]1CN(C)C(=O)Nc1ccc(F)cc1	-0.884% (inactive)	7.11%	-0.613%
C=CCNC(=S)N1CCc2[nH]c3ccccc3c2C1	1.71% (inactive)	-2.66%	1.19%

Compound	GFP signal change (wild-type ribosome)	OD600 change	RFP signal change
COCc1cn(CC[C@H]2CC[C@H](NC(=O)c3ccncc3)[C@H](CO)O2)nn1	1.82% (inactive)	6.54%	-3.21%
O=C(NNS(=O)(=O)c1ccccc1)c1cnn(-c2ccc(Cl)cc2)c1C(F)(F)F	-40.1% (active)	20.1%	3.85%
COc1ccc(NC(=O)N(C)C[C@@H]2OCCCC[C@@H](C)Oc3ccc(NS(C)(=O)=O)cc3C(=O)N([C@@H](C)CO)C[C@H]2C)cc1	-0.988% (inactive)	-5.29%	0.0065%
CCCCCn1nnnc1C1c2ccccc2C(=O)N1Cc1ccco1 (configuration not stated)	-4.73% (inactive)	-2.58%	-0.015%
CNC[C@H]1Oc2ncccc2C(=O)N(C)C[C@@H]1C	2.83% (inactive)	2.62%	-0.315%
COc1ccc(CCNc2ncnc3c2nnn3Cc2ccccc2)cc1	4.94% (inactive)	7.23%	-1.23%
COc1cccc(N2C(=O)CN(Cc3ccccc3)C2=S)c1	-8.56% (inactive)	-0.07%	3.96%
CCOc1ccc(NC(=O)CC2C(=O)N(c3ccccc3)C(=O)N2CCOC)cc1 (configuration not stated)	-0.19% (inactive)	4.93%	-3.42%
COc1cccc(C(NC(C)=O)c2nc(-c3ccccc3OC)cs2)c1 (configuration not stated)	-17.2% (active)	-5.72%	3.69%
CC(C)(C)C(=O)/C(C#N)=C/c1ccc(O)cc1	19.8% (inactive)	5.69%	-9.62%
O=C(NCCCN1CCOCC1)c1ccc([N+](=O)[O-])cc1[N+](=O)[O-]	7.34% (inactive)	6.35%	-0.35%
CN1CCN(C(=O)C[C@H]2CC[C@@H]3[C@H](COC[C@@H](O)CN3CC3CCCC3)O2)CC1	-1.31% (inactive)	7.95%	-2.61%
CCOc1cc(C=NNC(=O)CCCC(=O)NN=Cc2ccc(O)c(OCC)c2)ccc1O	4.33% (inactive)	-0.6%	2.51%
COc1ccc(S(=O)(=O)Nc2ccc3c(c2)CC(=O)N([C@@H](C)CO)C[C@@H](C)[C@@H](CN(C)Cc2ccc(C(=O)Nc4ccccc4N)cc2)O3)cc1	-5.01% (inactive)	-12%	2.02%
C[C@@H]1CN([C@H](C)CO)C(=O)c2cc(-c3cncnc3)cnc2O[C@@H]1CN(C)Cc1ccc(Oc2ccccc2)cc1	1.64% (inactive)	8.99%	0.949%
C[C@H](CO)N1C[C@H](C)[C@H](CN(C)C(=O)C2CC2)Oc2cc(-c3cccnc3)ccc2S1(=O)=O	-1.18% (inactive)	3.4%	0.533%
CCNC(=O)Nc1ccc2c(c1)C(=O)N(C)[C@@H]1CC[C@@H](CC(=O)NCCOC)O[C@@H]1CO2	4.01% (inactive)	1.31%	-0.262%
O=C(NC(=S)NC1CCS(=O)(=O)C1)c1cccc([N+](=O)[O-])c1 (configuration not stated)	3.91% (inactive)	8.03%	-1.87%
COc1ccc(CCNC(=O)CN(c2ccccc2)S(C)(=O)=O)cc1	4.81% (inactive)	11.8%	2.52%
O=C(NCc1ccc2c(c1)OCO2)c1c(O)nc2sccn2c1=O	9.79% (inactive)	1.77%	0.304%
CC(C)(C)OC(=O)N1CCC(NC(=O)c2[nH]cnc2C(=O)N[C@@H](Cc2ccccc2)C(=O)OCc2ccccc2)CC1	12.4% (inactive)	-1.46%	0.755%
CCOc1ccc(C(C)=O)cc1COC(=O)c1cnc(Cl)c(Cl)c1	4.75% (inactive)	3.34%	-2.34%

Compound	GFP signal change (wild-type ribosome)	OD600 change	RFP signal change
O=C(Cc1ccc(Cl)cc1)NC1CCS(=O)(=O)C1 (configuration not stated)	-9.2% (inactive)	1.76%	1.96%
COc1ccc(CN(C)C[C@@H]2OCCCC[C@H](C)Oc3ccc(NS(=O)(=O)c4cccs4)cc3C(=O)N([C@H](C)CO)C[C@@H]2C)cc1	1.91% (inactive)	-7.75%	1.8%
O=C(Nc1cccc(Cl)c1)N1C[C@@H]2[C@H](c3ccccc31)[C@H](CO)N2Cc1ccncc1	-19.3% (active)	-14%	2.23%
OC[C@@H]1[C@@H](c2ccccc2)C2(CN(Cc3cccc(F)c3)C2)N1CC1CCCC1	-23.5% (inactive)	-64.7%	20.6%
CN1CCCCN2[C@H](CO)[C@H](c3ccc(-c4ccc(F)cc4)cc3)[C@@H]2C1	3.95% (inactive)	2.06%	-2.51%
CC(=O)N1CCC(N(C(=O)Nc2ccc(Cl)cc2)C(C)C)CC1	-25.5% (active)	-18%	-0.55%
CCOc1ccc2nc(N(CCN(C)C)C(=O)c3ccc4ccccc4c3)sc2c1	-29.3% (active)	-1.85%	4.17%
CCCNC(=O)N1[C@H](CO)[C@@H](c2ccc(-c3ccc(C(=O)N(C)C)cc3)cc2)[C@@H]1C#N	6.87% (inactive)	16.3%	-2.83%
NNC(=O)c1cnn(-c2ccccc2)c1C(F)(F)F	5.13% (inactive)	9.29%	-0.665%
CC(NC(=O)Nc1cccc([N+](=O)[O-])c1)c1ccc2c(c1)OCO2 (configuration not stated)	-34.5% (active)	-26.4%	-5.09%
CC(C)[C@@H]1COCc2cnnn2CCC[C@H](C)C(=O)N1	1.6% (inactive)	7.64%	1.53%
C[C@H]1CN([C@@H](C)CO)C(=O)c2cccc(NC(=O)c3ccncc3)c2O[C@@H]1CN(C)C	2.69% (inactive)	14.6%	-0.879%
O=C(NCCc1ccccc1)c1cccc(NC(=O)c2ccccc2)c1	-23.9% (active)	-10%	0.86%
Cc1nnc(SCc2ccc(C(=O)c3ccc(Cl)cc3)o2)n1-c1ccccc1	-32.1% (active)	-22.7%	3.57%
CCCNC(=O)N1[C@H](CO)[C@H]2c3ccccc3N(C(=O)Nc3cccc(Cl)c3)C[C@H]21	-57.4% (inactive)	-71.6%	-12.8%
COc1ccc(-c2n[nH]c3c2CN(C(=O)c2ccc(F)cc2)CC3)cc1	-24% (active)	-10.1%	-0.0738%
C[C@H](CO)N1C[C@H](C)[C@@H](CN(C)Cc2ccccc2)Oc2c(NC(=O)CCCCCC(=O)Nc3ccccc3N)cccc2C1=O	-10% (inactive)	-16.3%	2.5%
Cc1cc(-c2ccc(C)c(S(=O)(=O)NCCCN(Cc3ccccc3)C(C)C)c2)on1	-6% (inactive)	-18.2%	1.25%
O=C(N/N=C/c1ccccn1)c1cccc(NC(=O)c2ccc(Cl)cc2)c1	-12.4% (inactive)	-9.16%	-2.65%
CC1CCN(C(=O)CCNC(=O)c2ccccc2)CC1	9.31% (inactive)	16.3%	-0.0995%
